Consider 40 molecules from ChEMBL document CHEMBL3433997, “St. Jude Leishmania screening dataset” (2016).

Solute carrier family 2, facilitated glucose transporter member 1 (Homo sapiens), sequence (P11166 whole entry): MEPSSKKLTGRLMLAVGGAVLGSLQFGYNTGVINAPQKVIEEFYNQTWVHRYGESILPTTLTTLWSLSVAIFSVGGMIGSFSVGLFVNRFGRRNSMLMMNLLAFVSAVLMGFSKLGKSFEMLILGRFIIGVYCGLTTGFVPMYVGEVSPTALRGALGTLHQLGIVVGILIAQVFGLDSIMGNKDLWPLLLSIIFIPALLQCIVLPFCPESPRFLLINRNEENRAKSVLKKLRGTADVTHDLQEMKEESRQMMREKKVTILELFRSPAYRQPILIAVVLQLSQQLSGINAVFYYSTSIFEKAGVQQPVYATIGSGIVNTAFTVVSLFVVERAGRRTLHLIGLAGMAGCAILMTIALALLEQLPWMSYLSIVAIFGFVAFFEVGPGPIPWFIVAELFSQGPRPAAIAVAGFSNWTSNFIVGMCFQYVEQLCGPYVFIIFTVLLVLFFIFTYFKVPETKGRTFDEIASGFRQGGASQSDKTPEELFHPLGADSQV

The first assay has as its target Solute carrier family 2, facilitated glucose transporter member 1 (Homo sapiens) (UniProt P11166). In words: ST_JUDE_LEISH: Cytotoxicity at 2uM final concentration against transgenic Leishmania Mexicana promastigotes LmGLUT1 that are glucose transport deficient and complemented with the human glucose transporter GLUT1. Activity is measured by DNA content using SYBR green in vitro. Type of assay: functional.
In general, inhibition refers to the drop in the measured response relative to a control, in per cent. As to `COc1c(C2CCN(CCCCNC(=O)c3ccc(-c4ccc(C(F)(F)F)cc4)c(C(=O)OC(C)C)c3)CC2)ccc2c1CCCC2`, the inhibition stood at 1.36%.
Still for that read-out and setting: to `COc1cccc(NC(=O)COc2ccc(C(=O)Nc3nc4ccccc4[nH]3)cc2)c1` belongs 2.45%; to `N#Cc1cccc(C(=O)Nc2cccc(-c3ccc(CN4CCC(O)CC4)cc3)c2)c1`, 3.3%; to `Cc1cc(=NN=Cc2ccc(F)cc2)c2cc(F)ccc2[nH]1`, 2.6%.
The same measure, in the same setting: to `COc1ccc2ccccc2c1CCCCN1CCN(CC(c2ccc(F)cc2)N2CCN(C(C)C)CC2)CC1` (stereo not given) belongs 17.9%.
In the case of `Cc1cc(N2CCNCC2)c2cc(NC(=O)Nc3ccc(Cl)c(Cl)c3)ccc2n1`, the inhibition is 3.19%.
For the molecule `CCc1nc(N)nc(N)c1-c1ccc(F)c(F)c1`, the inhibition was 3%.
With `O=C(/C=C/c1ccc(Cl)c(Cl)c1)NCCCCCN1CCCC(CNC(=O)c2sc3ccccc3c2Cl)C1` (stereo not given), the inhibition is -1.59%.
On the same count and under the same terms, the figure for `COc1ccc2nc(N)nc(C)c2c1` is 4.18%; for `O=C(Nc1ccc(-c2cccc(-c3nc4cc(C(F)(F)F)ccc4[nH]3)c2)cc1)c1ccc(=O)[nH]n1` it is 3.7%; for `Nc1ncc(-c2cn[nH]c2)cc1-c1nc2cc(Cl)cnc2[nH]1` it is 3.35%.
As to `Cc1cnc(C(=O)Nc2cccc(-c3csc(-c4nc5ccccc5[nH]4)c3)c2)cn1`, the inhibition was 5.41%.
In the case of `CCCOc1cc(O)c(-c2[nH]nc(C)c2Oc2ccccc2)cc1CC`, the inhibition is 1.25%.
Turning to `CCCCc1ccc2[nH]c(NC(=O)OC)nc2c1`, the inhibition is 10.2%.
For `Fc1ccc2[nH]cc(CCNCc3ccc(-c4cccc(-c5nc6ccccc6[nH]5)c4)cc3)c2c1`, the inhibition amounted to 4.9%.
On to `CN1CCCC(CN2CCN(Cc3cccc(-c4cccc(-c5nc6ccccc6[nH]5)c4)c3)CC2)C1` (stereo not given), for which the inhibition came out at 1.59%.
For `O=S(=O)(c1ccccc1)C1CC1`, the inhibition was 1.39%.
Consider `CC(C)Cn1c(N)cc(=O)n(C)c1=O`, for which the inhibition came out at 3.76%.
`Cc1cccc(Cl)c1S(=O)(=O)N1CCCCC(c2ccc(C(F)(F)F)cc2)=N1`: the inhibition was 4.54%.
On the same count and under the same terms, to `C#CCCOc1ccc2ccccc2c1CNCCCCCCNCc1c(OCCC#C)ccc2ccccc12` belongs -1.76%.
With `Cc1cc2c(NC(=O)NC3CCN(CCc4cccc(Cl)c4)CC3)cccc2cn1`, the inhibition is -1.26%.
On the same count and under the same terms, to `O=C(CSc1nc2ccccc2c(=O)n1C1CC1)Nc1cc(C(F)(F)F)ccc1Cl` belongs -0.03%; to `Nc1cccc(CNCc2ccc(-c3cccc(-c4nc5ccccc5[nH]4)c3)cc2)c1`, 1.2%.
Turning to `Cc1nc2nc(N)nc(N)c2c(C)c1Cc1c(Cl)cccc1Cl`, the inhibition worked out at 8.8%.
Same read-out and setting: the figure for `CNCCNCc1cccc(-c2ccc(-c3nc4cc(C(F)(F)F)ccc4[nH]3)s2)c1` is 2.35%; for `Cc1ncccc1C(=O)Nc1cccc(-c2cccc(-c3nc4cccc(C)c4[nH]3)c2)c1` it is 0.36%; for `Cc1ccccc1C1CCN(C2CCC(NC(=O)c3csc(-c4cccc(Cl)c4)n3)CC2)CC1` (stereo not given) it is 9.21%.
Same read-out and setting: to `Cc1nc(C)c(-c2ccc(Cl)cc2)c(O)c1I` belongs 4.26%.
Regarding `CCOc1ccc2nc(NC(=O)c3csnn3)sc2c1`, the inhibition amounted to 4.69%.
Consider `CCN(CC)CCN(CCCc1ccc(-c2ccc(C(F)(F)F)cc2)cc1)C(=O)Cn1c(CCc2cccc(F)c2F)nc(=O)c2ccccc21`, for which the inhibition came to 2.87%.
Same read-out and setting: the figure for `Cc1cc(Nc2nc(Nc3cccc(Cl)c3)nc3ccccc23)n[nH]1` is 10.5%; for `CCCNCc1ccc(-c2ccc(CN(C(=O)c3nn(-c4ccccc4)nc3C)C3CC3)cc2)nc1` it is 0.19%; for `O=C(/C=C/c1cc(C(F)(F)F)ccc1F)NCCCCCN1CCC(c2c[nH]c3ccccc23)CC1` it is 0.77%.
Regarding `Cc1cccc2nc(-c3ccc(-c4cccc(CNCc5ccc(CN)cc5)c4)s3)[nH]c12`, the inhibition was 3.9%.
On to `Fc1ccc2[nH]c(-c3cccc(-c4ccc(CN5CCC(CCN6CCCCC6)CC5)cc4)c3)nc2c1`, for which the inhibition was -0.64%.
Regarding `CC(C)(C)OC(=O)NCC(=O)N(Cc1ccccc1)Cc1ccccc1`, the inhibition was 4.96%.
On to `CN1CCN(c2cc3c(Nc4ccc5c(cnn5Cc5ccccc5)c4)ncnc3cn2)CC1`, for which the inhibition is 1.33%.
On the same count and under the same terms, the figure for `Cc1cccc(CN2CCC(CNC(=O)c3cc4c(-c5ccccc5F)nn(C)c4s3)CC2)c1` is 4.22%.
On to `COc1cccc(-c2ccc(C(=O)NCC3CCCN(Cc4cccc(C(F)(F)F)c4)C3)s2)c1` (stereo not given), for which the inhibition amounted to 2.94%.
On the same count and under the same terms, the figure for `CN1CCc2cc(O)c(NS(=O)(=O)c3ccc(-c4ccc(Cl)cc4)cc3)cc2CC1` is 12.4%.

Another assay deals with Hexose transporter 1 (Plasmodium falciparum) (UniProt O97467). In words: ST_JUDE_LEISH: Cytotoxicity at 2uM final concentration against transgenic Leishmania Mexicana promastigotes LmPfHT that are glucose transport deficient and complemented with the Plasmodium falciparum hexose transporter. Activity is measured by DNA content using SYBR green in vitro. Type of assay: functional.
Take `COc1c(C2CCN(CCCCNC(=O)c3ccc(-c4ccc(C(F)(F)F)cc4)c(C(=O)OC(C)C)c3)CC2)ccc2c1CCCC2`: the inhibition is 1.79%.
On the same count and under the same terms, the figure for `COc1cccc(NC(=O)COc2ccc(C(=O)Nc3nc4ccccc4[nH]3)cc2)c1` is 2.07%; for `N#Cc1cccc(C(=O)Nc2cccc(-c3ccc(CN4CCC(O)CC4)cc3)c2)c1` it is -0.89%.
Turning to `Cc1cc(=NN=Cc2ccc(F)cc2)c2cc(F)ccc2[nH]1`, the inhibition worked out at 3.14%.
Consider `COc1ccc2ccccc2c1CCCCN1CCN(CC(c2ccc(F)cc2)N2CCN(C(C)C)CC2)CC1` (stereo not given), for which the inhibition turned out to be 9.64%.
For the molecule `Cc1cc(N2CCNCC2)c2cc(NC(=O)Nc3ccc(Cl)c(Cl)c3)ccc2n1`, the inhibition amounted to 3.7%.
For `CCc1nc(N)nc(N)c1-c1ccc(F)c(F)c1`, the inhibition is 5.22%.
`O=C(/C=C/c1ccc(Cl)c(Cl)c1)NCCCCCN1CCCC(CNC(=O)c2sc3ccccc3c2Cl)C1` (stereo not given): the inhibition was -2.38%.
`COc1ccc2nc(N)nc(C)c2c1`: the inhibition worked out at 2.86%.
On to `O=C(Nc1ccc(-c2cccc(-c3nc4cc(C(F)(F)F)ccc4[nH]3)c2)cc1)c1ccc(=O)[nH]n1`, for which the inhibition was 2.75%.
Consider `Nc1ncc(-c2cn[nH]c2)cc1-c1nc2cc(Cl)cnc2[nH]1`, for which the inhibition was found to be 1.4%.
Take `Cc1cnc(C(=O)Nc2cccc(-c3csc(-c4nc5ccccc5[nH]4)c3)c2)cn1`: the inhibition was determined as 1.2%.
On to `CCCOc1cc(O)c(-c2[nH]nc(C)c2Oc2ccccc2)cc1CC`, for which the inhibition is -0.1%.
Take `CCCCc1ccc2[nH]c(NC(=O)OC)nc2c1`: the inhibition amounted to 7.79%.
With `Fc1ccc2[nH]cc(CCNCc3ccc(-c4cccc(-c5nc6ccccc6[nH]5)c4)cc3)c2c1`, the inhibition was found to be 4.54%.
In the case of `CN1CCCC(CN2CCN(Cc3cccc(-c4cccc(-c5nc6ccccc6[nH]5)c4)c3)CC2)C1` (stereo not given), the inhibition is 2.2%.
As for `O=S(=O)(c1ccccc1)C1CC1`, the inhibition stood at 0.38%.
Take `CC(C)Cn1c(N)cc(=O)n(C)c1=O`: the inhibition came to 3.45%.
Regarding `Cc1cccc(Cl)c1S(=O)(=O)N1CCCCC(c2ccc(C(F)(F)F)cc2)=N1`, the inhibition came out at 4.52%.
For `C#CCCOc1ccc2ccccc2c1CNCCCCCCNCc1c(OCCC#C)ccc2ccccc12`, the inhibition worked out at 3.36%.
As for `Cc1cc2c(NC(=O)NC3CCN(CCc4cccc(Cl)c4)CC3)cccc2cn1`, the inhibition came to 1.1%.
The same measure, in the same setting: the figure for `O=C(CSc1nc2ccccc2c(=O)n1C1CC1)Nc1cc(C(F)(F)F)ccc1Cl` is -2.91%; for `Nc1cccc(CNCc2ccc(-c3cccc(-c4nc5ccccc5[nH]4)c3)cc2)c1` it is 0.24%.
For `Cc1nc2nc(N)nc(N)c2c(C)c1Cc1c(Cl)cccc1Cl`, the inhibition was 10.7%.
Consider `CNCCNCc1cccc(-c2ccc(-c3nc4cc(C(F)(F)F)ccc4[nH]3)s2)c1`, for which the inhibition is 3.82%.
Turning to `Cc1ncccc1C(=O)Nc1cccc(-c2cccc(-c3nc4cccc(C)c4[nH]3)c2)c1`, the inhibition was 1.44%.
In the case of `Cc1ccccc1C1CCN(C2CCC(NC(=O)c3csc(-c4cccc(Cl)c4)n3)CC2)CC1` (stereo not given), the inhibition was 12%.
On the same count and under the same terms, to `Cc1nc(C)c(-c2ccc(Cl)cc2)c(O)c1I` belongs 2.05%; to `CCOc1ccc2nc(NC(=O)c3csnn3)sc2c1`, 3.55%; to `CCN(CC)CCN(CCCc1ccc(-c2ccc(C(F)(F)F)cc2)cc1)C(=O)Cn1c(CCc2cccc(F)c2F)nc(=O)c2ccccc21`, 2.91%.
Take `Cc1cc(Nc2nc(Nc3cccc(Cl)c3)nc3ccccc23)n[nH]1`: the inhibition came out at 17.2%.
Turning to `CCCNCc1ccc(-c2ccc(CN(C(=O)c3nn(-c4ccccc4)nc3C)C3CC3)cc2)nc1`, the inhibition was found to be 0.58%.
`O=C(/C=C/c1cc(C(F)(F)F)ccc1F)NCCCCCN1CCC(c2c[nH]c3ccccc23)CC1`: the inhibition amounted to 1.47%.
Still for that read-out and setting: the figure for `Cc1cccc2nc(-c3ccc(-c4cccc(CNCc5ccc(CN)cc5)c4)s3)[nH]c12` is 3.91%; for `Fc1ccc2[nH]c(-c3cccc(-c4ccc(CN5CCC(CCN6CCCCC6)CC5)cc4)c3)nc2c1` it is 4.58%.
In the case of `CC(C)(C)OC(=O)NCC(=O)N(Cc1ccccc1)Cc1ccccc1`, the inhibition stood at 4.38%.
For the molecule `CN1CCN(c2cc3c(Nc4ccc5c(cnn5Cc5ccccc5)c4)ncnc3cn2)CC1`, the inhibition was determined as 2.08%.
Turning to `Cc1cccc(CN2CCC(CNC(=O)c3cc4c(-c5ccccc5F)nn(C)c4s3)CC2)c1`, the inhibition is 3.22%.
As to `COc1cccc(-c2ccc(C(=O)NCC3CCCN(Cc4cccc(C(F)(F)F)c4)C3)s2)c1` (stereo not given), the inhibition was -4.36%.
Turning to `CN1CCc2cc(O)c(NS(=O)(=O)c3ccc(-c4ccc(Cl)cc4)cc3)cc2CC1`, the inhibition was determined as 9.38%.
